Source: PubChem BioAssay (Tox21)
“And” between values parts separate entries of the source, which are not always exact repeats. Equal entries are not always repeated. Records with an inconclusive call do not appear. The source made the active and inactive calls. Unless noted, calls follow the shape of the dose curve; as a rule, active = well fitted curve in the direction sought with a large enough effect in the repeat runs; inconclusive = weak or mixed curves; inactive = no such curve, though single readings can be large; an effect the other way counts as inactive or inconclusive.

How the values were obtained:
[1] = Caspase-3/7 induction in HepG2 cells by small molecules, qHTS assay (AID 1346978); also: nearly all actives have a fitted effect of over 15% in size; also: potency is read from the fitted curve at half-maximal effect
How it was run: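 Wild-type HepG2 cells, 2,000/well, settled 5 hr at 37 C and 5% CO2, then compound-treated for 17 hr; caspase-3/7 activity read by luminescent Caspase-Glo 3/7 after 30 min at room temperature.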

[2] = Caspase-3/7 induction in CHO-K1 cells by small molecules, qHTS cell viability counter screen (AID 1346979); also: nearly all actives have a fitted effect of over 35% in size; also: potency is read from the fitted curve at half-maximal effect
How it was run: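 Wild-type CHO-K1 cells (1,500/well) treated with compound after 5 h plating; after 16 h at 37C, viability read as CellTiter-Fluor fluorescence following 1 h reagent incubation, in the same wells as the caspase read.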

[3] = Caspase-3/7 induction in CHO-K1 cells by small molecules, qHTS assay (AID 1346980); also: nearly all actives have a fitted effect of over 15% in size; also: potency is read from the fitted curve at half-maximal effect
How it was run: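 Wild-type CHO-K1 cells exposed to compounds for 17hr at 37 C, 5% CO2. Caspase-3/7 activity then measured by Caspase-Glo 3/7 luminescence after 30min at room temperature.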

[4] = Caspase-3/7 induction in HepG2 cells by small molecules, qHTS cell viability counter screen (AID 1346981); also: nearly all actives have a fitted effect of over 30% in size; also: potency is read from the fitted curve at half-maximal effect
How it was run: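 Wild-type HepG2 cells (2,000/well) were allowed to settle for 5 hr at 37 C, 5% CO2, then dosed with compounds in DMSO by pin transfer. After 16 hr at 37 C, CellTiter-Fluor was added and fluorescence read 1 hr later.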

[5] = biological target: Nuclear receptor subfamily 1 group I member 2 (Homo sapiens) (UniProt O75469); experiment: Human pregnane X receptor (PXR) small molecule agonists, qHTS assay (AID 1346982); also: nearly all actives have a fitted effect of over 35% in size; also: potency is read from the fitted curve at half-maximal effect
How it was run: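 PXR-Luc HepG2 cells (CYP3A4 promoter-driven luciferase) were seeded in medium with 5% charcoal-stripped FBS, left 5 hr at 37 C, then exposed to compounds in DMSO for 24 hr. Luminescence was read after ONE-Glo addition.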

[6] = biological target: Acetylcholinesterase (Homo sapiens) (UniProt P22303); experiment: Acetylcholinesterase (AChE) small molecule antagonists: enzyme-based qHTS assay (AID 1347397; calls by dose curve; also: nearly all actives have a fitted effect of over 55% in size); conditions: Potency: AChE enzyme activity inhibition
How it was run: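 Recombinant human AChE (50 mU/mL) preincubated with compound 30 min at room temperature; acetylthiocholine plus DTNB then added, and thiocholine formation read colorimetrically after 10 min at room temperature. DMSO served as vehicle control.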

[7] = biological target: Acetylcholinesterase (Homo sapiens) (UniProt P22303); experiment: Acetylcholinesterase (AChE) small molecule antagonists: fluorescence cell-based qHTS assay (AID 1347398; calls by dose curve; also: nearly all actives have a fitted effect of over 50% in size); conditions: Potency: AChE activity
How it was run: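 SH-SY5Y cells (2000/well), attached overnight, incubated with compound 30 min at 37 C. Acetylthiocholine plus Thiolite Green then added for 40 min at room temperature. Thiocholine fluorescence (Ex/Em 490/520 nm) reports cellular AChE activity.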

[8] = biological target: Acetylcholinesterase (Homo sapiens) (UniProt P22303); experiment: Acetylcholinesterase (AChE) small molecule antagonists: enzyme-based qHTS assay with human liver microsomes (AID 1347399; calls by dose curve; also: nearly all actives have a fitted effect of over 60% in size); conditions: Potency: qHTS inhibition
How it was run: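 Recombinant human AChE (50 mU/mL in the enzyme mix) and human liver microsomes (0.25 mg/mL final) were preincubated with compound and NADPH (0.25 mg/mL final) for 30 min at 37 C. Acetylthiocholine/DTNB was then added; thiocholine was read colorimetrically after 10 min at room temperature.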

[9] = biological target: Cytochrome P450 2D6 (Homo sapiens) (UniProt P10635); experiment: Cytochrome P450 Family 2 Subfamily D Member 6 (CYP2D6) small molecule antagonists: luciferase reporter qHTS assay (AID 1671196); also: nearly all actives have a fitted effect of over 50% in size; also: potency is read from the fitted curve at half-maximal effect
How it was run: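 CYP2D6 enzyme–substrate mix was held with compound for 10 min at room temperature, then NADPH regeneration solution was added and the reaction ran 1 h at room temperature. Luciferin product was detected by luminescence after 20 min with detection reagent.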

[10] = biological target: Cytochrome P450 2C19 (Homo sapiens) (UniProt P33261); experiment: Cytochrome P450 Family 2 Subfamily C Member 19 (CYP2C19) small molecule antagonists: luciferase reporter qHTS assay (AID 1671197); also: nearly all actives have a fitted effect of over 65% in size; also: potency is read from the fitted curve at half-maximal effect
How it was run: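 Relative luminescence units recorded 20 min after the detection reagent stopped a 1 h, 37C CYP2C19 reaction on proluciferin substrate, which was started by NADPH regeneration following 10 min room-temperature compound preincubation; ketoconazole positive control.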

[11] = biological target: Cytochrome P450 2C9 (Homo sapiens) (UniProt P11712); experiment: Cytochrome P450 Family 2 Subfamily C Member 9 (CYP2C9) small molecule antagonists: luciferase reporter qHTS assay (AID 1671198); also: nearly all actives have a fitted effect of over 50% in size; also: potency is read from the fitted curve at half-maximal effect
How it was run: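 P450-Glo proluciferin substrate with CYP2C9 enzyme; 10 min RT preincubation, then NADPH regeneration 1 h at 37C; luciferin detection reagent 20 min RT, luminescence in relative luminescence units.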

[12] = biological target: Cytochrome P450 1A2 (Homo sapiens) (UniProt P05177); experiment: Cytochrome P450 Family 1 Subfamily A Member 2 (CYP1A2) small molecule antagonists: luciferase reporter qHTS assay (AID 1671199); also: nearly all actives have a fitted effect of over 50% in size; also: potency is read from the fitted curve at half-maximal effect
How it was run: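 Human CYP1A2 activity measured with a P450-Glo proluciferin substrate; compounds in DMSO preincubated 10 min at room temperature with enzyme-substrate mix, then NADPH regeneration system added for 1 h. Luciferin detection reagent, 20 min, luminescence read.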

[13] = biological target: Voltage-gated inwardly rectifying potassium channel KCNH2 (Homo sapiens) (UniProt Q12809); experiment: Human Ether-a-go-go-Related Gene (hERG) channel small molecule antagonists: fluorescence cell-based qHTS assay (AID 1671200); also: nearly all actives have a fitted effect of over 50% in size; also: potency is read from the fitted curve at half-maximal effect
How it was run: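 hERG-U2OS cells plated overnight at 37 C, loaded with FluxOR II dye 1 h at RT in dark; after 10 min, thallium stimulus added. Fluorescence (480/540 nm) read kinetically for 2 min at 1 s intervals.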

[14] = biological target: Cytochrome P450 3A4 (Homo sapiens) (UniProt P08684); experiment: Cytochrome P450 Family 3 Subfamily A Member 4 (CYP3A4) small molecule antagonists: luciferase reporter qHTS assay (AID 1671201); also: nearly all actives have a fitted effect of over 50% in size; also: potency is read from the fitted curve at half-maximal effect
How it was run: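 P450-Glo CYP3A4 luminescent assay: compounds preincubated 10 min at room temperature with enzyme and proluciferin substrate, NADPH regeneration added, 1 h room-temperature reaction, stopped with luciferin detection reagent; luminescence read after 20 min. Ketoconazole positive control.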

[15] = biological target: Acetylcholinesterase (Homo sapiens) (UniProt P22303); experiment: Acetylcholinesterase (AChE) small molecule antagonists: colormetric cell-based qHTS assay (AID 1347395; calls by dose curve; also: nearly all actives have a fitted effect of over 30% in size)
How it was run: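 SH-SY5Y cells attached overnight, exposed to compound 30 min at 37 C, then given DTNB/acetylthiocholine; after 90 min at 37 C, colorimetric thiocholine read gives cellular AChE activity.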

[16] = biological target: Nuclear receptor subfamily 1 group I member 2 (Rattus norvegicus) (UniProt Q9R1A7); experiment: Rat pregnane X receptor (rPXR) activation by small molecules, qHTS assay (AID 1346983); conditions: rPXR luciferase reporter cells, One-Glo luminescence, 24 h; max activation: stronger effect = higher value; also: nearly all actives have a fitted effect of over 20% in size
How it was run: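 Cell-based rPXR activation assay: rPXR cells, 2,000 per well, rested 5hr at 37 C, then exposed to compounds in DMSO for 24 hr at 37 C. Luciferase activity read by One-Glo luminescence after 30 min at room temperature.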

[17] = biological target: Nuclear receptor subfamily 1 group I member 2 (Homo sapiens) (UniProt O75469); experiment: CYP3A4 induction through human pregnane X receptor (PXR) by small molecules, qHTS assay (AID 1346984); also: nearly all actives have a fitted effect of over 40% in size
How it was run: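 DPX-2 cells (HepG2 co-transfected with PXR and CYP3A4 promoter-luciferase) treated with compounds 24 h at 37C; luciferin-IPA CYP3A4 substrate 3uM final added for 3 h, then One-Glo; luminescence read. qHTS format.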
% is scaled to controls: 0 for no effect and ±100 for the full control effect.

Sequence of Cytochrome P450 2C9 (Homo sapiens) (P11712 whole entry, looked up): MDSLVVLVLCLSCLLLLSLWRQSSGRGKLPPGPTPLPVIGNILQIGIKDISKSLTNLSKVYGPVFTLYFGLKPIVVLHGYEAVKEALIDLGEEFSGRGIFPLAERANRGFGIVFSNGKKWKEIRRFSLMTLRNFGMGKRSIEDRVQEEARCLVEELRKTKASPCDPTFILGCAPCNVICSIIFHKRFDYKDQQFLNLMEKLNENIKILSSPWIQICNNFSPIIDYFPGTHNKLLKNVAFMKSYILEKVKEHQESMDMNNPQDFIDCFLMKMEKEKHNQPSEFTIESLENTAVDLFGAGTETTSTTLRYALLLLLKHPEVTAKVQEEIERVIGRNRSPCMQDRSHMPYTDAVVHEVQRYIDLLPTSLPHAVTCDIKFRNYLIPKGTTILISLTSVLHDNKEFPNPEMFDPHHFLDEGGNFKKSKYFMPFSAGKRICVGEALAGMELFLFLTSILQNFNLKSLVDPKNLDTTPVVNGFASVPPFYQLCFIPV
Sequence of Cytochrome P450 1A2 (Homo sapiens) (P05177 whole entry, looked up): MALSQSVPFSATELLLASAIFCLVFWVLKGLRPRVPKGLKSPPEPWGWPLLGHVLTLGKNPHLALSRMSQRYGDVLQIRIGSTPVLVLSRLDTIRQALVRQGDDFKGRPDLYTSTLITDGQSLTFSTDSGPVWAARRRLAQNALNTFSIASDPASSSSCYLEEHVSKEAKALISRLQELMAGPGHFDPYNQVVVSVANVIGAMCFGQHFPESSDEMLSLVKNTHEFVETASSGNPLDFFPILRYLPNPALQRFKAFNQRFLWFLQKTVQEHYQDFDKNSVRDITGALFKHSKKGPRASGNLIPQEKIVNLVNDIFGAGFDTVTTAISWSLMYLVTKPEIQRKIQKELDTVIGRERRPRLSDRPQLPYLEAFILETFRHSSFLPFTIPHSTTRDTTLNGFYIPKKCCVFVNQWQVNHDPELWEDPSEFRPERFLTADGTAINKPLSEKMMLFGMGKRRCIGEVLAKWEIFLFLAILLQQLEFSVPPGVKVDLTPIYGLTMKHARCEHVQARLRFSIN
Sequence of Nuclear receptor subfamily 1 group I member 2 (Homo sapiens) (O75469 whole entry, looked up): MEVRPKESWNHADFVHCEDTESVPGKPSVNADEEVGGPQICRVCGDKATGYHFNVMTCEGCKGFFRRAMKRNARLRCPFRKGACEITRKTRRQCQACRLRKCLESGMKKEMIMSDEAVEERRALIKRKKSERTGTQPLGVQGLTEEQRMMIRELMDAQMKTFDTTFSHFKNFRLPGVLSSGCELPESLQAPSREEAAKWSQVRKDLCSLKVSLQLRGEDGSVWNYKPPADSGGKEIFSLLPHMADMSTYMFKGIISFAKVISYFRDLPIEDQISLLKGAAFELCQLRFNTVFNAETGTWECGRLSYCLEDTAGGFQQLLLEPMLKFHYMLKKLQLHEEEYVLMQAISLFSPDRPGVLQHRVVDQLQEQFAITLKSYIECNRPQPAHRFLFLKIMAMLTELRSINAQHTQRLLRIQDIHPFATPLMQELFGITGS
Sequence of Cytochrome P450 2C19 (Homo sapiens) (P33261 whole entry, looked up): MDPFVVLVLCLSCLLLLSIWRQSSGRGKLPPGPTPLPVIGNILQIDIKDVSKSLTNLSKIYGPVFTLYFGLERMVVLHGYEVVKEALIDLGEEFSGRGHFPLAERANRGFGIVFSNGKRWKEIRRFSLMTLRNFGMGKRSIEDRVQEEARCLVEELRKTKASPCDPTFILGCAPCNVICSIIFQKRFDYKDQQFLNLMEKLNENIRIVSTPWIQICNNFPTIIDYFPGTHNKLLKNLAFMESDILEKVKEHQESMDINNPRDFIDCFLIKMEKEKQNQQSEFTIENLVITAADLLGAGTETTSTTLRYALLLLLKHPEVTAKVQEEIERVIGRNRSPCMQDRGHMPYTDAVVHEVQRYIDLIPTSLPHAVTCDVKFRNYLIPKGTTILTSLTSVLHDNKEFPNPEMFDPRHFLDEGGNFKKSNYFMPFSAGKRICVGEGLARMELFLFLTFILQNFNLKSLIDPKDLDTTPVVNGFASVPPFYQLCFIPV
Sequence of Acetylcholinesterase (Homo sapiens) (P22303 whole entry, looked up): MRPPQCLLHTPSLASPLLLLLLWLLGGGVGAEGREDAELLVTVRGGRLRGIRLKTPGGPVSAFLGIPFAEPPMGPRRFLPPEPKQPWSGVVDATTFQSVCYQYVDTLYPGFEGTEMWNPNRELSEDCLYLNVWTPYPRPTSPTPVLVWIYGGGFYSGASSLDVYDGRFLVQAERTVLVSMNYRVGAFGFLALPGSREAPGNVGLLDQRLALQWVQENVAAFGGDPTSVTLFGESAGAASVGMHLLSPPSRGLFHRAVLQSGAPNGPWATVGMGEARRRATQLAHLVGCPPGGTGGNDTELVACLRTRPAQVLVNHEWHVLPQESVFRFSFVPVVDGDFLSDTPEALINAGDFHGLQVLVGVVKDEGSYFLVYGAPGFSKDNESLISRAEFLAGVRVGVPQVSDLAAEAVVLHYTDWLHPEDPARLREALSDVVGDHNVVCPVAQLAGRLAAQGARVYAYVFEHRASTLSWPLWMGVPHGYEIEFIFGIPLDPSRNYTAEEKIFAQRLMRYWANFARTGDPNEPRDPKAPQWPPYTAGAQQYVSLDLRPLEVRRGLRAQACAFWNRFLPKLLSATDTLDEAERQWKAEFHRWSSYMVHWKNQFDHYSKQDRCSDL
Sequence of Cytochrome P450 3A4 (Homo sapiens) (P08684 whole entry, looked up): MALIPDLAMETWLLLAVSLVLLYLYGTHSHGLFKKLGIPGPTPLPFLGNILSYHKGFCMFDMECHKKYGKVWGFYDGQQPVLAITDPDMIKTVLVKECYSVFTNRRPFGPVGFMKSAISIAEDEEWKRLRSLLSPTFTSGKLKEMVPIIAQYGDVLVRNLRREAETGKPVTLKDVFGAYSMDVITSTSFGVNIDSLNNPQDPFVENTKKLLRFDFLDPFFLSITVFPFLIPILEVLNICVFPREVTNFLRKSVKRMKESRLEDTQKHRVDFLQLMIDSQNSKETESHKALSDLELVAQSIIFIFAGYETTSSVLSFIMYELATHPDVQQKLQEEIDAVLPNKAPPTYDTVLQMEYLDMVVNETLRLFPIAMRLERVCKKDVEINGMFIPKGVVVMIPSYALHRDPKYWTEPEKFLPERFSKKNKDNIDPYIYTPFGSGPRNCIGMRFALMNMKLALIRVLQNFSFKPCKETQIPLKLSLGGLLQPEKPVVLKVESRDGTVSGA
Sequence of Cytochrome P450 2D6 (Homo sapiens) (P10635 whole entry, looked up): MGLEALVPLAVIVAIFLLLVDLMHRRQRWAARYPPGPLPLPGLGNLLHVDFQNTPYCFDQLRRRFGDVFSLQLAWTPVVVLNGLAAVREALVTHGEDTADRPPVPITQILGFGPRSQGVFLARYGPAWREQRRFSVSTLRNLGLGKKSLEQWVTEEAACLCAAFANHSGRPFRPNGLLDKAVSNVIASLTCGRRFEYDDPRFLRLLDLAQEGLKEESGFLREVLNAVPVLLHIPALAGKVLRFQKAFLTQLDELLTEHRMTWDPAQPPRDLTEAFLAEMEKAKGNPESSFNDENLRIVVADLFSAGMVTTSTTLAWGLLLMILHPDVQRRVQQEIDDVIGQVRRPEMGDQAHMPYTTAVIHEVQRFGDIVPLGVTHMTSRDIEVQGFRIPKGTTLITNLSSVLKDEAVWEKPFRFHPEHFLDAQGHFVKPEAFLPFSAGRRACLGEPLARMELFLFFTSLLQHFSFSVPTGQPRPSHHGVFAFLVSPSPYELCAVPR
Sequence of Voltage-gated inwardly rectifying potassium channel KCNH2 (Homo sapiens) (Q12809 whole entry, looked up): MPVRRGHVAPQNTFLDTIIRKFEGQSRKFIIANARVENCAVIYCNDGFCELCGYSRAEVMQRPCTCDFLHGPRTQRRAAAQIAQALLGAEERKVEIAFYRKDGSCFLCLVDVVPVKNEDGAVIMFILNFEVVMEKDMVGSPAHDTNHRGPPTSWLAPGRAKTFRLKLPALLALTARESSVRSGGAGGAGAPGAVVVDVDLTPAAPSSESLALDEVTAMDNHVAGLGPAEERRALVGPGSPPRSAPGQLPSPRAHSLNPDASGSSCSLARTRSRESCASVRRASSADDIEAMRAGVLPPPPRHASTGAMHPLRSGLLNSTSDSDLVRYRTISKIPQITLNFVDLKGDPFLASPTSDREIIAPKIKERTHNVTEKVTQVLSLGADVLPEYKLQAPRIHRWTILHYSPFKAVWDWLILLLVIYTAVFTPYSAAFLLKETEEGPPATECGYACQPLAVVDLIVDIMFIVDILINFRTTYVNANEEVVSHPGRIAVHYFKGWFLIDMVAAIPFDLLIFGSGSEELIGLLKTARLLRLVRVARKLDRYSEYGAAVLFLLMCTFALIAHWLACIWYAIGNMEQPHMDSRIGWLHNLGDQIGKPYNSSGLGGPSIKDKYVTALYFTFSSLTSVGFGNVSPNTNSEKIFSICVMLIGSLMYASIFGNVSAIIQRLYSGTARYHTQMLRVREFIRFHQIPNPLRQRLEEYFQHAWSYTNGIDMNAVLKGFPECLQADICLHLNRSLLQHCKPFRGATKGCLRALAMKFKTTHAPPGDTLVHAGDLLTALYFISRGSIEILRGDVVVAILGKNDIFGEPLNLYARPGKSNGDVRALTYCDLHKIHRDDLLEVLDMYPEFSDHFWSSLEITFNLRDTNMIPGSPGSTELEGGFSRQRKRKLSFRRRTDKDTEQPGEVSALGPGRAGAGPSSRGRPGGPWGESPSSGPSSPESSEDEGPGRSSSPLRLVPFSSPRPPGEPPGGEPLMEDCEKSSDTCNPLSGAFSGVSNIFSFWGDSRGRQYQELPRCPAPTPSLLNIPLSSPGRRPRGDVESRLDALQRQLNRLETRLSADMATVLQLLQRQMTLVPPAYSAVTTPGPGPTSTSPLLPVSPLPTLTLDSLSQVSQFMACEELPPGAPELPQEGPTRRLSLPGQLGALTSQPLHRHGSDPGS

C=CC(=O)N(C)C
inactive: Potency [1] | Potency [2] | Potency [3] | Potency [4] | Potency [5] | Potency [6] | Potency [7] | Potency [8] | Potency [9] | Potency [10] | Potency [11] | Potency [12] | Potency [13] | Potency [14]

CC(C)OS(C)(=O)=O
inactive: Potency [1] | Potency [2] | Potency [3] | Potency [4] | Potency [5] | Potency [6] | Potency [7] | Potency [8] | Potency [10] | Potency [13] | Potency [14]
active: Potency [9] 40.2 µM | Potency [12] 40.2 µM

Cc1cccc(OP(=O)(Oc2cccc(C)c2)Oc2cccc(C)c2)c1
inactive: Potency [1] | Potency [2] | Potency [3] | Potency [4] | Potency [6] | Potency [7] | Potency [8] | Potency [9] | Potency [13]
active: Potency [5] 30.6 µM | Potency [10] 20 µM | Potency [11] 35.6 µM | Potency [12] 28.3 µM

O=[N+]([O-])c1cc(C(F)(F)F)c(Cl)c([N+](=O)[O-])c1Cl
inactive: Potency [15] | Potency [6] | Potency [7] | Potency [8] | Potency [9]
active: Potency [1] 21.7 µM | Potency [2] 8.63 µM | Potency [3] 1.93 µM | Potency [4] 61.1 µM | Potency [12] 11.2 µM | Potency [13] 27.5 µM

Clc1ccc(CSC(Cn2ccnc2)c2ccc(Cl)cc2Cl)cc1 (stereo not drawn)
active: Potency [2] 18.8 µM | Potency [5] 9.44 µM
inactive: Potency [1] | Potency [3] | max activation [16] 11.4% | Potency [17] | Potency [15] | Potency [7] | Potency [8]

c1ccc(OCC2CO2)cc1 (stereo not drawn)
inactive: Potency [1] | Potency [2] | Potency [3] | Potency [4] | Potency [13]

Clc1ccc(COC(Cn2ccnc2)c2ccc(Cl)cc2Cl)cc1 (stereo not drawn)
inactive: Potency [1] | Potency [3] | Potency [15] | Potency [7] | Potency [8]
active: Potency [2] 22.7 µM and 27.2 µM and 23.7 µM | Potency [4] 50.8 µM and 54.3 µM | Potency [5] 6.4 µM and 7.66 µM and 7.5 µM | Potency [9] 663 nM and 224 nM and 490 nM | Potency [10] 166 nM and 89 nM and 246 nM | Potency [12] 1.87 µM and 1.78 µM and 911 nM

CC(C)CC(C)Nc1ccc(Nc2ccccc2)cc1 (stereo not drawn)
inactive: Potency [1] | Potency [3] | Potency [6] | Potency [8]
active: Potency [2] 60.1 µM | Potency [4] 67.4 µM | Potency [5] 12 µM | Potency [9] 2.78 µM | Potency [10] 0.698 µM | Potency [11] 3.5 µM | Potency [12] 22.1 µM | Potency [13] 24.1 µM | Potency [14] 31.2 µM

CCc1cc(C)cc(CC)c1-c1c(OC(=O)C(C)(C)C)n2n(c1=O)CCOCC2
inactive: Potency [1] | Potency [3] | Potency [5] | Potency [15] | Potency [6] | Potency [7] | Potency [8] | Potency [12] | Potency [13]
active: Potency [2] 27.3 µM | Potency [4] 30.6 µM | Potency [14] 8.94 µM

COc1ccc(OC)c(CC(C)N)c1 (stereo not drawn)
active: Potency [9] 7.62 µM
inactive: Potency [1] | Potency [2] | Potency [3] | Potency [4] | Potency [5] | Potency [15] | Potency [7] | Potency [8] | Potency [10] | Potency [11] | Potency [13]
